Gal4-VP16 FLuc: VP16 counterscreen qHTS for inhibitors of ROR gamma transcriptional activity; Drosophila S2 Gal4-VP16 UAS-luciferase, luminescence, 20 h; Potency, µM (titrated, usually from 53.6 µM), for the others: at the highest dose activity, negative = inhibition, actives largely listed as inhibitors; 310,000 compounds, 3.5% hits; AID 2546, 2010;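 further: Gal4-VP16 expression switched on by copper sulfate through the metallothionein promoter; nearly all actives have a fitted effect of over 50% in size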
KinaseGlo FLuc: Counterscreen for Luciferase (Kinase-Glo TM) Inhibition. Kinase-Glo luciferase, ATP luminescence, 8 min. 200,000 compounds, 0.28% hits. Potency, µM (top dose mostly 38.3 µM), for the others: at the highest dose activity change, negative = inhibition, actives largely listed as inhibitors. Luciferin 4-monooxygenase (Photuris pensylvanica), Q27757; further: nearly all actives have a fitted effect of over 60% in size
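Light output from Kinase-Glo luciferase with luciferin and 10 uM ATP in 50 mM imidazole pH 7.2, KCl, MgCl2, Tween 20, BSA; compound pin-delivered, 8-min ambient incubation, then luminescence read.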
RORgamma inh: qHTS for inhibitors of ROR gamma transcriptional activity | AID 2551, 2010 | 310,000 compounds, 5.4% hits | Nuclear receptor ROR-gamma (Mus musculus), P51450 | Drosophila S2 Gal4-RORgamma UAS-luciferase reporter, 20 h | Potency, µM (titrated, usually from 53.6 µM), without a hit: top-dose activity change, negative = inhibition, usual class: inhibitors; further: nearly all actives have a fitted effect of over 60% in size
Target sequence (P51450 whole entry, looked up, the tested form may be a part): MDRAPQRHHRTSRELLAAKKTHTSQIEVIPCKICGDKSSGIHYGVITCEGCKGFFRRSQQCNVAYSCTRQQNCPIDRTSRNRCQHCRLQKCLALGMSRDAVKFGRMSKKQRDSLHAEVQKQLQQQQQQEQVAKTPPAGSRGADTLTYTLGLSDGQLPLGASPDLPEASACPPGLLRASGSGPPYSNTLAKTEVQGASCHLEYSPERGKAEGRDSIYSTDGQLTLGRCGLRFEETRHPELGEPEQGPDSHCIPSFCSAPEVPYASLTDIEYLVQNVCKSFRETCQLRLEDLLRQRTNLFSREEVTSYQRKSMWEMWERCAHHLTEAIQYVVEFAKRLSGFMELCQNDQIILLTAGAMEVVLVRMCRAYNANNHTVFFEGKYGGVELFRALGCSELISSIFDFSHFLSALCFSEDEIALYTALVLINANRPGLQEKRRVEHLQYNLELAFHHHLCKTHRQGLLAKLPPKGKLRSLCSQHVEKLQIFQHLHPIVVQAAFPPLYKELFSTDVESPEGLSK
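Stable Schneider cell line, Gal4 DNA-binding domain fused to ROR gamma, UAS-luciferase. Cmpd 1 hr RT → CuSO4 700 uM final → 20 hr RT → luciferase reagent 10 min → luminescence.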
* marks the source's active call; other numbers are inactive results; [ ] = remark or other dose. The list is not random: actives were taken first. Their share in the collection is about 6.4%. The call rests on the fitted dose curve; in most records, active means well fitted curve in the direction sought with a large enough effect; inconclusive means small, poorly fitted or top-dose-only effect, or another doubt; inactive means no such curve, though single readings can be large; an effect the other way counts as inactive or inconclusive. On the % scale 0 is the no-effect control and ±100 the full control effect; potency means the concentration at half of the fitted maximal effect.

`O=C1NC(=O)N(Cc2ccccc2F)C1=O` gave Gal4-VP16 FLuc 2% and RORgamma inh 1%.
Screening CC1CC=CC2C1C(=O)N(Cc1ccccc1)C2c1ccc(/C=C/c2ccccc2)cc1F (centres undefined) returned Gal4-VP16 FLuc -12% and RORgamma inh -3%.
`COc1ccccc1CNC(=O)CN(Cc1ccc(Cl)cc1)S(C)(=O)=O` gave Gal4-VP16 FLuc -7%, KinaseGlo FLuc 0% and RORgamma inh 12%.
Screening Cn1c(C(=O)c2ccccc2)nc2ccccc21 returned Gal4-VP16 FLuc 29% and RORgamma inh 13%.
`C=CCNc1nc2c(c(=O)n(C)c(=O)n2C)n1Cc1ccc(F)cc1` gave Gal4-VP16 FLuc 7.1µM*, KinaseGlo FLuc -1% and RORgamma inh inconclusive.
Screening Cc1ccnc(NC(=S)NC(=O)c2cncc(Br)c2)c1 returned Gal4-VP16 FLuc inconclusive, KinaseGlo FLuc 1% and RORgamma inh inconclusive.
For O=C(CSc1n[nH]c(-c2ccccc2F)n1)NCC(=O)Nc1ccc(F)c(F)c1F the results were Gal4-VP16 FLuc 7%, KinaseGlo FLuc 2% and RORgamma inh 16%.
For Cc1nc(C)n(C(C)CNC(=O)c2cccc(Br)c2)n1 (centres undefined) the results were Gal4-VP16 FLuc 6% and RORgamma inh -17%.
Cc1nnc(C)n1/N=C/C=C/c1ccccc1 was read as Gal4-VP16 FLuc 2%, KinaseGlo FLuc 1% and RORgamma inh -19%.
For CC(=O)Oc1ccc(N2C(=O)C3C(C2=O)C2(C)C=CC3(C)O2)cc1 (centres undefined) the results were Gal4-VP16 FLuc 4.5µM*, KinaseGlo FLuc -4% and RORgamma inh 4µM*.
Screening Cc1ccc(-n2nc3c(N4CCC(C(=O)NCc5ccccc5C)CC4)nnc(C)c3c2C)cc1 returned Gal4-VP16 FLuc inconclusive and RORgamma inh 13µM*.
For O=C(c1ccco1)N1N=C2CCCCCC2C1(O)C(F)(F)F (centres undefined) the results were Gal4-VP16 FLuc 1µM*, KinaseGlo FLuc -3% and RORgamma inh 0.63µM*.
`S=c1[nH]nc(COc2ccccc2)n1/N=C/c1cccc(Br)c1` gave Gal4-VP16 FLuc -21% and RORgamma inh -42%.
For O=C(N/N=C/C1CC=CCC1)c1ccc(Cl)cc1O (centres undefined) the results were Gal4-VP16 FLuc 10µM*, KinaseGlo FLuc 2% and RORgamma inh 13µM*.
`COc1ccc(C2=NO[C@@](CC(=O)O)(C(=O)Nc3ccc4c(c3)OCCO4)C2)cc1` gave Gal4-VP16 FLuc -5% and RORgamma inh 1%.
For CCOC(=O)C1=C(c2ccccc2)NC(=O)NC1c1ccc(OC)cc1OC (centres undefined) the results were Gal4-VP16 FLuc 9% and RORgamma inh 1%.
COc1ccc(/C=N/NC(=O)c2ccoc2C)cc1COc1ccc(Cl)cc1 was read as Gal4-VP16 FLuc 13µM*, KinaseGlo FLuc 0% and RORgamma inh 7.1µM*.
Screening CCNC(=S)N/N=C/c1cc(C)ccc1C returned Gal4-VP16 FLuc 2.5µM*, KinaseGlo FLuc -4% and RORgamma inh 1.8µM*.
`COc1ncc2nc(-c3ccc(Cl)cc3)c(=O)n(Cc3cccs3)c2n1` gave Gal4-VP16 FLuc 0% and RORgamma inh 4%.
For Cn1cccc1/C=C1\SC(=O)N(c2ccc(O)cc2)C1=O the results were Gal4-VP16 FLuc -20%, KinaseGlo FLuc -2% and RORgamma inh 2.8µM*.
Screening N#CCCn1c(=O)c(-c2ccccc2)nc2cnc(N3CCOCC3)nc21 returned Gal4-VP16 FLuc 3% and RORgamma inh 14%.
CN(C)S(=O)(=O)c1ccc(C(=O)Nc2nc3ccccc3[nH]2)cc1 was read as Gal4-VP16 FLuc inconclusive, KinaseGlo FLuc -1% and RORgamma inh 11µM*.
`CC(C)(C)NC(=S)Nc1ccc(Nc2ccccc2)cc1` gave Gal4-VP16 FLuc 7.1µM*, KinaseGlo FLuc -3% and RORgamma inh 1.8µM*.
For O=C1CCCCC1C(O)c1ccc(Cl)cc1 (centres undefined) the results were Gal4-VP16 FLuc -2% and RORgamma inh 11%.
For Nc1ccccc1SCc1ccccc1Cl the results were Gal4-VP16 FLuc -10% and RORgamma inh 2%.
COc1cccc(/C=N/NC(=O)CNC(=O)c2cccs2)c1O was read as Gal4-VP16 FLuc 11µM* and RORgamma inh 3.2µM*.
For Cc1cc(C)cc(NC(=O)C2C3C=CC4(O3)C2C(=O)N(CCCN(C)C)C4C(=O)NC2CCCC(C)C2C)c1 (centres undefined) the results were Gal4-VP16 FLuc 1% and RORgamma inh inconclusive.
`COc1ccc(-c2nc3c(-c4ccc(F)cc4)cnn3cc2C)cc1F` gave Gal4-VP16 FLuc 1%, KinaseGlo FLuc 0% and RORgamma inh 6%.

High-throughput results as filed in PubChem.
